This passage reports growth inhibition results from PubChem BioAssay (NCI).

Each structure is given as a SMILES string. The panel holds about 79,000 compounds, 15% with a hit somewhere; the sample as a whole holds those more often. Values without a mark were called inactive. The source made the active and inactive calls. Rule as the data show it: active = growth inhibition above about 70%; inactive = the rest.

Experiment [1] can be described thus: NCI Yeast Anticancer Drug Screen. Data for the rad50 strain (AID 155).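 Also: 0% = growth of vehicle-only cultures of the same strain.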 Conditions: S. cerevisiae rad50 strain growth inhibition, stronger effect = higher value. A digest of the protocol:
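Growth of the mutant yeast was measured after compound exposure and referenced to vehicle-treated cultures.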

The nature of experiment [2]: NCI Yeast Anticancer Drug Screen. Data for the mec2-1 strain (AID 157). The conditions noted are these: S. cerevisiae mec2-1 strain, stronger effect = higher value. Summed up: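 Yeast mec2-1 mutant treated with compound. Readout: growth inhibition vs vehicle controls.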
Experiment [3] in a line: NCI Yeast Anticancer Drug Screen. Data for the sgs1 mgt1 strain (AID 161).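 Also: 0% = growth of cultures given vehicle only.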 Conditions: S. cerevisiae sgs1 mgt1 strain, stronger effect = higher value. A digest of the protocol:
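Mutant yeast exposed to compound; growth scored against vehicle-only wells.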

Experiment [4] in a line: NCI Yeast Anticancer Drug Screen. Data for the cln2 rad14 strain (AID 165).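 Also: 0% = growth equal to vehicle treated cultures.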 The conditions noted are these: S. cerevisiae cln2 rad14 strain, stronger effect = higher value. A digest of the protocol:
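cln2 rad14 yeast strain; compound exposure; growth inhibition read vs vehicle controls.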

Experiment [5] can be described thus: NCI Yeast Anticancer Drug Screen. Data for the bub3 strain (AID 167). The conditions noted are these: S. cerevisiae bub3 mutant strain, stronger effect = higher value. Summed up: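 Whole-cell yeast assay. The mutant strain was incubated with compounds, and growth inhibition was determined by comparison with vehicle-treated cells.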
The nature of experiment [6]: NCI Yeast Anticancer Drug Screen. Data for the mlh1 rad18 strain (AID 175). Conditions: S. cerevisiae mlh1 rad18 strain growth inhibition, stronger effect = higher value. A digest of the protocol:
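Yeast w/ defined DNA-repair lesions; compound exposure; growth vs vehicle controls → % inhibition.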

The mark [7] stands for this setting: at 5.0 µM (retest, dose inferred, filed as 0.5).
Setting [8] is: at 50.0 µM (retest, dose inferred, filed as 5.0).

As for `Cc1ccc(SSCCCCCS(=O)O)cc1`, the growth inhibition was 1% in experiment [1] (setting [7]); 24% in experiment [1] (setting [8]); 49.5% in experiment [1] (at 50.0 µM); 4% in experiment [2] (setting [7]); 60% in experiment [2] (setting [8]); 23.1% in experiment [2] (at 50.0 µM). Besides, the growth inhibition in experiment [3] (setting [7]) is 3%; in experiment [3] (setting [8]), 54%; in experiment [3] (at 50.0 µM), 42.9%; in experiment [4] (setting [7]), -5%; in experiment [4] (setting [8]), 34%; in experiment [4] (at 50.0 µM) it was 58%. Besides, the growth inhibition is 10% in experiment [5] (setting [7]); 88% (active) in experiment [5] (setting [8]); 84.4% (active) in experiment [5] (at 50.0 µM); 6% in experiment [6] (setting [7]); 49% in experiment [6] (setting [8]); 77.5% (active) in experiment [6] (at 50.0 µM).
`CC1C=C(COC(=O)Nc2ccccc2)ON1c1ccccc1` (stereo not drawn): the growth inhibition in experiment [1] (setting [7]) was -2%; in experiment [1] (setting [8]), 97% (active); in experiment [1] (at 50.0 µM), 98.2% (active); in experiment [2] (setting [7]), -3%; in experiment [2] (setting [8]), 96% (active); in experiment [2] (at 50.0 µM) it was 98% (active). For the same compound, the growth inhibition in experiment [3] (setting [7]) is -2%; in experiment [3] (setting [8]), 97% (active); in experiment [3] (at 50.0 µM), 98.2% (active); in experiment [4] (setting [7]) it was -4%; in experiment [4] (setting [8]), 95% (active); in experiment [4] (at 50.0 µM), 98.3% (active). Further, the growth inhibition in experiment [5] (setting [7]) was -8%; in experiment [5] (setting [8]), 93% (active); in experiment [5] (at 50.0 µM) it was 98.5% (active); in experiment [6] (setting [7]) it was -1%; in experiment [6] (setting [8]), 97% (active); in experiment [6] (at 50.0 µM), 97.8% (active).
In the case of `COC(=O)[C@@]12OC[C@]34[C@H]([C@@H](O)[C@@H]1O)[C@@]1(C)[C@H](O)C(=O)C=C(C)[C@@H]1C[C@H]3OC(=O)C(OC(C)=O)[C@@H]24` (stereo partly drawn), the growth inhibition in experiment [1] (setting [7]) is 36%; in experiment [1] (setting [8]) it was 98% (active); in experiment [1] (at 50.0 µM) it was 91% (active); in experiment [2] (setting [7]), 35%; in experiment [2] (setting [8]), 98% (active); in experiment [2] (at 50.0 µM) it was 89.3% (active). For the same compound, the growth inhibition in experiment [3] (setting [7]) is 30%; in experiment [3] (setting [8]), 98% (active); in experiment [3] (at 50.0 µM) it was 87.8% (active); in experiment [4] (setting [7]), 43%; in experiment [4] (setting [8]), 99% (active); in experiment [4] (at 50.0 µM) it was 90.5% (active). The growth inhibition in experiment [5] (setting [7]) is 19%; in experiment [5] (setting [8]), 98% (active); in experiment [5] (at 50.0 µM), 90.5% (active); in experiment [6] (setting [7]) it was 34%; in experiment [6] (setting [8]), 99% (active); in experiment [6] (at 50.0 µM) it was 90.8% (active).
`CCOC(=O)[C@]12CCC[C@@]1(O)NC(=O)c1cnccc12`: the growth inhibition is 33% in experiment [1] (setting [7]); 99% (active) in experiment [1] (setting [8]); 97.3% (active) in experiment [1] (at 50.0 µM); 13% in experiment [2] (setting [7]); 99% (active) in experiment [2] (setting [8]); 97.7% (active) in experiment [2] (at 50.0 µM). Moreover, the growth inhibition is 15% in experiment [3] (setting [7]); 98% (active) in experiment [3] (setting [8]); 97.4% (active) in experiment [3] (at 50.0 µM); -1% in experiment [4] (setting [7]); 7% in experiment [4] (setting [8]); 91.2% (active) in experiment [4] (at 50.0 µM). The growth inhibition in experiment [5] (setting [7]) is -2%; in experiment [5] (setting [8]), 9%; in experiment [5] (at 50.0 µM), 96.9% (active); in experiment [6] (setting [7]), 0%; in experiment [6] (setting [8]), 97% (active); in experiment [6] (at 50.0 µM), 97.3% (active).
In the case of `OC(c1cc2ccccc2o1)c1cc2ccccc2s1` (stereo not drawn), the growth inhibition in experiment [1] (setting [7]) was -4%; in experiment [1] (setting [8]) it was 95% (active); in experiment [1] (at 50.0 µM), 44.2%; in experiment [2] (setting [7]) it was -11%; in experiment [2] (setting [8]), 94% (active); in experiment [2] (at 50.0 µM), 75.2% (active). The growth inhibition is 2% in experiment [3] (setting [7]); 46% in experiment [3] (setting [8]); 70.4% (active) in experiment [3] (at 50.0 µM); -12% in experiment [4] (setting [7]); 97% (active) in experiment [4] (setting [8]); 61.6% in experiment [4] (at 50.0 µM). The growth inhibition in experiment [5] (setting [7]) was -6%; in experiment [5] (setting [8]), 93% (active); in experiment [5] (at 50.0 µM), 78.7% (active); in experiment [6] (setting [7]) it was 16%; in experiment [6] (setting [8]), 94% (active); in experiment [6] (at 50.0 µM) it was 43%.
For `Cc1nc2sc3c(c2c2nnnn12)CCCC3`, the growth inhibition in experiment [1] (setting [7]) is 2%; in experiment [1] (setting [8]) it was 28%; in experiment [1] (at 50.0 µM), 6.6%; in experiment [2] (setting [7]), 8%; in experiment [2] (setting [8]) it was 29%; in experiment [2] (at 50.0 µM) it was 16.9%. Also, the growth inhibition is 24% in experiment [3] (setting [7]); 74% (active) in experiment [3] (setting [8]); 53% in experiment [3] (at 50.0 µM); 4% in experiment [4] (setting [7]); 23% in experiment [4] (setting [8]); -6.5% in experiment [4] (at 50.0 µM). The growth inhibition was 3% in experiment [5] (setting [7]); 11% in experiment [5] (setting [8]); 27.6% in experiment [5] (at 50.0 µM); 7% in experiment [6] (setting [7]); 31% in experiment [6] (setting [8]); 9.45% in experiment [6] (at 50.0 µM).
